Reference: PubChem BioAssay AID651871 (Sanford-Burnham Center for Chemical Genomics, 2012)
“And” between values parts separate entries of the source, which are not always exact repeats. Identical values can stand only once.

What follows are compounds tested on H9c2 (assay: protection of cardiomyocytes from stress damage, SAR follow-up, cell-based, panel, H9c2 and HL-1, ATP luminescence, set 2 (AID 651871;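 note: cells exposed to stressor for 2 h before ATP readout; reference of the scale not given here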)). Settings: H9c2/HL-1 cardiomyocytes, 2-deoxyglucose stress, with 2-deoxyglucose; run 1, at 79 µM (top of the series).
COc1ccc2c(c1OC)C(=O)N1c3ccccc3C(=O)N(Cc3cccc(Cl)c3Cl)C21 (stereo not drawn) was tested, and the activity (protection/inhibition) was 80.3% and 69.7% and -3.54%.
Compound CCOC(=O)c1cccc(NC(=O)CNC(=O)c2cc(-c3cc(OC)c(OC)c(OC)c3)nc3ccccc23)c1 has an activity (protection/inhibition) of 92.1%.
COc1ccc2nc(-c3cc(OC)c(OC)c(OC)c3)cc(C(=O)NCC(=O)Nc3ccc(C(C)=O)cc3)c2c1 gave an activity (protection/inhibition) of 74.1%.
